Source: ChEMBL document CHEMBL1961873, “Compounds: GSK PKIS; Assays: Nanosyn kinase panel” (2012)

Tests used:
[1] = biological target: Tyrosine-protein kinase SYK (Homo sapiens) (UniProt P43405); conditions: at 1 µM
[2] = biological target: T1, Tyrosine-protein kinase Tec (Homo sapiens) (UniProt P42680); conditions: at 0.1 µM
T1 sequence (whole entry): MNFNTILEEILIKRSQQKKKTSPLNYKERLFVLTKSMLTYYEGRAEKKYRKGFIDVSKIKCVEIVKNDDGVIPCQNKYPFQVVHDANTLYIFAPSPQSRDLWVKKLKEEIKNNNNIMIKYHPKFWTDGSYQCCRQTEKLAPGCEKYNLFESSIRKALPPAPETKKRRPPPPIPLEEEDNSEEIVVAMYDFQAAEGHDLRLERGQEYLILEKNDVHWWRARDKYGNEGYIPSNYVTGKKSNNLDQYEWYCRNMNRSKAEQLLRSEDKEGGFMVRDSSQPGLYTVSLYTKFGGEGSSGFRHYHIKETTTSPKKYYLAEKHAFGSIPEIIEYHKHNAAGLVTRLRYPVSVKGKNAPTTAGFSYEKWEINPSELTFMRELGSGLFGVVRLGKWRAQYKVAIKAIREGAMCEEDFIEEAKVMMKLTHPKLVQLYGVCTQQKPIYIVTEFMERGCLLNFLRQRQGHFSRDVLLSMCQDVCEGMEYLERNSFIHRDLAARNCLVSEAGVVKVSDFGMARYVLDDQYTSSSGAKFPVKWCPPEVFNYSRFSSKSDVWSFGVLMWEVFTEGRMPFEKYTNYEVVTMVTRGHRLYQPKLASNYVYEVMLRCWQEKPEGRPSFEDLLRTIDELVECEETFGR

[3] = biological target: T1, Tyrosine-protein kinase Tec (Homo sapiens); conditions: at 1 µM
[4] = biological target: Angiopoietin-1 receptor (Homo sapiens) (UniProt Q02763); conditions: at 0.1 µM
Angiopoietin-1 receptor (Homo sapiens), sequence (Q02763 whole entry): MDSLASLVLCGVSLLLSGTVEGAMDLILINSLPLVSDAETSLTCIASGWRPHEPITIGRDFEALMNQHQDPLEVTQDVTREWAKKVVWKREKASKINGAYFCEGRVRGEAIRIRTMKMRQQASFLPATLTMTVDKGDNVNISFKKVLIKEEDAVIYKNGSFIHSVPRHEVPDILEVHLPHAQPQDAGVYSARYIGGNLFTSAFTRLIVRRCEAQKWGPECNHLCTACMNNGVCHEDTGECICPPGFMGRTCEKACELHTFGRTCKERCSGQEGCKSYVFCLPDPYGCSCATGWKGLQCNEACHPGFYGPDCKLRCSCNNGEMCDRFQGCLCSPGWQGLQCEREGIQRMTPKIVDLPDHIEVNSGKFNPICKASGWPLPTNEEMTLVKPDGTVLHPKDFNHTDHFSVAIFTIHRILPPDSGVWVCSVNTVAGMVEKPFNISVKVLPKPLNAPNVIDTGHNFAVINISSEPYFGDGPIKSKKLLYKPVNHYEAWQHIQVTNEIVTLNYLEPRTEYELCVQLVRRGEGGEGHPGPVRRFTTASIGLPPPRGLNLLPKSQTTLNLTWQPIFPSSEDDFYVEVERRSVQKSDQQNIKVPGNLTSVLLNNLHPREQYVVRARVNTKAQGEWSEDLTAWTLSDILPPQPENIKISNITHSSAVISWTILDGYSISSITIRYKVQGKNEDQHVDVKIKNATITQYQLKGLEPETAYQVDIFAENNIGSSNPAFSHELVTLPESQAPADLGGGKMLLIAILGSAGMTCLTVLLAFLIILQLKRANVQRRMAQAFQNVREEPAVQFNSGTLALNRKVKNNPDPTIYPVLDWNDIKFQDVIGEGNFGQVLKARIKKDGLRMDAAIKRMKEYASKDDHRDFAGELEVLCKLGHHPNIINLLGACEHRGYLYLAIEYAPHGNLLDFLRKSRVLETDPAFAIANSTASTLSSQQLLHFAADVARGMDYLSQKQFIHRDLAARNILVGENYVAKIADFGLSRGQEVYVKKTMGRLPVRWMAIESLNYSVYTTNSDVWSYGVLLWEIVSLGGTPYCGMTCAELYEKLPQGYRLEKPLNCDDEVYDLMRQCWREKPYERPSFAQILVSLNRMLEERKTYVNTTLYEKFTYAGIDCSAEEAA

[5] = biological target: Angiopoietin-1 receptor (Homo sapiens) (UniProt Q02763); conditions: at 1 µM
[6] = biological target: T2, Non-receptor tyrosine-protein kinase TNK1 (Homo sapiens) (UniProt Q13470); conditions: at 0.1 µM
T2 sequence (whole entry): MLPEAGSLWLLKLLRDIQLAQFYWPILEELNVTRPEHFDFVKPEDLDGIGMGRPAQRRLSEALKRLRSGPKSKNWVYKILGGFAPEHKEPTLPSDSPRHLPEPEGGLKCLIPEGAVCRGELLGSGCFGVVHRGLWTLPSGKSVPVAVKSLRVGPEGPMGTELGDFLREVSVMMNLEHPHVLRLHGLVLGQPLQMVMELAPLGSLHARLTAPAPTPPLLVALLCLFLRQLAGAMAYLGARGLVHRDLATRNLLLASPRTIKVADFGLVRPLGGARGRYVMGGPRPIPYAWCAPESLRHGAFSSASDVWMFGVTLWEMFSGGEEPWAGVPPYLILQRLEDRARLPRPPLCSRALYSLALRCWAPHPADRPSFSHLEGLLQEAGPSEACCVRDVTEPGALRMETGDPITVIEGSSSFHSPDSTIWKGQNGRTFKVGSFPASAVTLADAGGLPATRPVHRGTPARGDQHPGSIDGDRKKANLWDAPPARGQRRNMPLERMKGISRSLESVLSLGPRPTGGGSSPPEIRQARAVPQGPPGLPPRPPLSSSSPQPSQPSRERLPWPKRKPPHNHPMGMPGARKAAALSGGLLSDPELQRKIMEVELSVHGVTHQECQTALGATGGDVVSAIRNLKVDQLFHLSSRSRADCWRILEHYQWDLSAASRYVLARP

[7] = biological target: T2, Non-receptor tyrosine-protein kinase TNK1 (Homo sapiens); conditions: at 1 µM
[8] = biological target: Activated CDC42 kinase 1 (Homo sapiens) (UniProt Q07912); conditions: at 0.1 µM
[9] = biological target: Activated CDC42 kinase 1 (Homo sapiens) (UniProt Q07912); conditions: at 1 µM
[10] = biological target: High affinity nerve growth factor receptor (Homo sapiens) (UniProt P04629); conditions: at 0.1 µM
High affinity nerve growth factor receptor (Homo sapiens), sequence (P04629 33-796 limits assumed): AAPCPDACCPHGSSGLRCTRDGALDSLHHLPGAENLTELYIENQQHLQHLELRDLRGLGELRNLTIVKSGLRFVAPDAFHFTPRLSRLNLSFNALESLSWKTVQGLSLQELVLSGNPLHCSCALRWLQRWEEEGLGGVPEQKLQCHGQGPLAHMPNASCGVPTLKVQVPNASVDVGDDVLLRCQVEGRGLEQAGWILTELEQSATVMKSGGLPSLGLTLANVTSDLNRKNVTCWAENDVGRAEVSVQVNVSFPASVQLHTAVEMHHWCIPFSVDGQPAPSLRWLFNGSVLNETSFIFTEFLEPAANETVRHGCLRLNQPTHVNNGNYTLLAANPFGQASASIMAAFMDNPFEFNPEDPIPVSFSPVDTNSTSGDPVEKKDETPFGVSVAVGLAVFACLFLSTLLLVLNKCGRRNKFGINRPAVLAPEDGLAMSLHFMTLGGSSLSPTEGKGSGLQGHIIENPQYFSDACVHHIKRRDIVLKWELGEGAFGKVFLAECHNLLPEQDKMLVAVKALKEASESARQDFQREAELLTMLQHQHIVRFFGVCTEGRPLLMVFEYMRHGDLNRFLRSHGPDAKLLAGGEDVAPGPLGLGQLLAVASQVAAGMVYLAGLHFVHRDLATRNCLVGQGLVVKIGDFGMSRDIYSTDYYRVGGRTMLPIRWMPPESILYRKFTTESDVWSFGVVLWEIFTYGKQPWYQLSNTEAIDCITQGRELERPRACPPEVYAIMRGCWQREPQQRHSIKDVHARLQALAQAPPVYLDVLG

[11] = biological target: High affinity nerve growth factor receptor (Homo sapiens) (UniProt P04629); conditions: at 1 µM
[12] = biological target: BDNF/NT-3 growth factors receptor (Homo sapiens) (UniProt Q16620); conditions: at 0.1 µM
BDNF/NT-3 growth factors receptor (Homo sapiens), sequence (Q16620 32-822 limits assumed): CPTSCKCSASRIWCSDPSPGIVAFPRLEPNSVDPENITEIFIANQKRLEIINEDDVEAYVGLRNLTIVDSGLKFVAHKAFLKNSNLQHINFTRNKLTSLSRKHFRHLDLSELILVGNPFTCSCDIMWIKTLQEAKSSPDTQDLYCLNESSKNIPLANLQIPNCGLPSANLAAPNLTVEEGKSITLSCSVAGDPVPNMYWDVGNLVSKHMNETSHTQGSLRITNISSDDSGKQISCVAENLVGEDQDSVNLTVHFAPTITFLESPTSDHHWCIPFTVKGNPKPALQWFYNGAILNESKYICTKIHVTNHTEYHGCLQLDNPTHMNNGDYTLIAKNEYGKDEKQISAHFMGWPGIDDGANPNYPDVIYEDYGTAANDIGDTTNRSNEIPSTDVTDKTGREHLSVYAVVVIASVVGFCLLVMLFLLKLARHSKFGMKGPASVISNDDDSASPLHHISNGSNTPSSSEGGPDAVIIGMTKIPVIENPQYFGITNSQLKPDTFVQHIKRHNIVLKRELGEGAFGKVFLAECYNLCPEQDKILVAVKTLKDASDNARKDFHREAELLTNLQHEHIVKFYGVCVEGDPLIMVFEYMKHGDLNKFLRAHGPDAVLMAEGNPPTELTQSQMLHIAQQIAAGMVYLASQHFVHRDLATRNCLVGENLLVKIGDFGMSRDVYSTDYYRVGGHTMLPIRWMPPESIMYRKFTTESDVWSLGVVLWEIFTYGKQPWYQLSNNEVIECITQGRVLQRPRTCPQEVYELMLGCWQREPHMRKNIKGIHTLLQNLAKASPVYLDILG

[13] = biological target: BDNF/NT-3 growth factors receptor (Homo sapiens) (UniProt Q16620); conditions: at 1 µM
[14] = biological target: NT-3 growth factor receptor (Homo sapiens) (UniProt Q16288); conditions: at 0.1 µM
NT-3 growth factor receptor (Homo sapiens), sequence (Q16288 32-839 limits assumed): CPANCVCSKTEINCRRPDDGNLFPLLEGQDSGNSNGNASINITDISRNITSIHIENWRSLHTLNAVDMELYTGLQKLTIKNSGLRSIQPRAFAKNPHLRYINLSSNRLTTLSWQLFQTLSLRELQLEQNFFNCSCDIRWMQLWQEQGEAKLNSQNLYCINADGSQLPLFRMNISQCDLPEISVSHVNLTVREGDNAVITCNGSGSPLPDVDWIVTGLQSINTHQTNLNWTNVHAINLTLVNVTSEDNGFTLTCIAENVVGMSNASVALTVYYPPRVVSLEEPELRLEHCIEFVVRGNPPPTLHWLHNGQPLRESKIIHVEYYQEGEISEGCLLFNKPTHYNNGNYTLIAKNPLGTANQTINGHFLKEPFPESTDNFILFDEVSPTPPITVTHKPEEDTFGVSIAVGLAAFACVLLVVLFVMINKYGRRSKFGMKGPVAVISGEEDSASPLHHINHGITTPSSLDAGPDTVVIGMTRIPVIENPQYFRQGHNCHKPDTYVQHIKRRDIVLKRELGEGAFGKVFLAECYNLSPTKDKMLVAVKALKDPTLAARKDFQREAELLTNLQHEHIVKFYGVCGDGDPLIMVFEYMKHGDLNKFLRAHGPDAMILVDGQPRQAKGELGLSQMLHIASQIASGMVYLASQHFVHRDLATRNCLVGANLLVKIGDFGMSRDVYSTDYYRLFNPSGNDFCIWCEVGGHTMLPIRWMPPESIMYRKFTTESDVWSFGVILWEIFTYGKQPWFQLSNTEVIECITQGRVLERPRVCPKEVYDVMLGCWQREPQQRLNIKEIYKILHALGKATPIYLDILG

[15] = biological target: NT-3 growth factor receptor (Homo sapiens) (UniProt Q16288); conditions: at 1 µM
[16] = biological target: T3, Tyrosine-protein kinase TXK (Homo sapiens) (UniProt P42681); conditions: at 0.1 µM
T3 sequence (whole entry): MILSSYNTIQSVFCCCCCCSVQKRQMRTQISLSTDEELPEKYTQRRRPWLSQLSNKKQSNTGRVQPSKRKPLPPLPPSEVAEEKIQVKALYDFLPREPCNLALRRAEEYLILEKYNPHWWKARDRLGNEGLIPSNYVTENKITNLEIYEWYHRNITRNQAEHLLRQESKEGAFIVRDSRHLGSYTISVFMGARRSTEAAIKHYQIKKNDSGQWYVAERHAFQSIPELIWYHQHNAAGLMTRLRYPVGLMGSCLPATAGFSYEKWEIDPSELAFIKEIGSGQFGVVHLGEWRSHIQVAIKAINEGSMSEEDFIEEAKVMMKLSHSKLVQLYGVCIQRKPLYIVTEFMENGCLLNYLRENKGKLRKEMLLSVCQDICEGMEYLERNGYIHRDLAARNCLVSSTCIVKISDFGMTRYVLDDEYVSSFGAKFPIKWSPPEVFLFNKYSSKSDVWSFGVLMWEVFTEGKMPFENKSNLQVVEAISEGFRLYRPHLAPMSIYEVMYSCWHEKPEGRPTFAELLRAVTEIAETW

[17] = biological target: T3, Tyrosine-protein kinase TXK (Homo sapiens); conditions: at 1 µM
[18] = biological target: Non-receptor tyrosine-protein kinase TYK2 (Homo sapiens) (UniProt P29597); conditions: at 0.1 µM;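 also: each value is a mean of the inhibition readings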
Non-receptor tyrosine-protein kinase TYK2 (Homo sapiens), sequence (P29597 whole entry): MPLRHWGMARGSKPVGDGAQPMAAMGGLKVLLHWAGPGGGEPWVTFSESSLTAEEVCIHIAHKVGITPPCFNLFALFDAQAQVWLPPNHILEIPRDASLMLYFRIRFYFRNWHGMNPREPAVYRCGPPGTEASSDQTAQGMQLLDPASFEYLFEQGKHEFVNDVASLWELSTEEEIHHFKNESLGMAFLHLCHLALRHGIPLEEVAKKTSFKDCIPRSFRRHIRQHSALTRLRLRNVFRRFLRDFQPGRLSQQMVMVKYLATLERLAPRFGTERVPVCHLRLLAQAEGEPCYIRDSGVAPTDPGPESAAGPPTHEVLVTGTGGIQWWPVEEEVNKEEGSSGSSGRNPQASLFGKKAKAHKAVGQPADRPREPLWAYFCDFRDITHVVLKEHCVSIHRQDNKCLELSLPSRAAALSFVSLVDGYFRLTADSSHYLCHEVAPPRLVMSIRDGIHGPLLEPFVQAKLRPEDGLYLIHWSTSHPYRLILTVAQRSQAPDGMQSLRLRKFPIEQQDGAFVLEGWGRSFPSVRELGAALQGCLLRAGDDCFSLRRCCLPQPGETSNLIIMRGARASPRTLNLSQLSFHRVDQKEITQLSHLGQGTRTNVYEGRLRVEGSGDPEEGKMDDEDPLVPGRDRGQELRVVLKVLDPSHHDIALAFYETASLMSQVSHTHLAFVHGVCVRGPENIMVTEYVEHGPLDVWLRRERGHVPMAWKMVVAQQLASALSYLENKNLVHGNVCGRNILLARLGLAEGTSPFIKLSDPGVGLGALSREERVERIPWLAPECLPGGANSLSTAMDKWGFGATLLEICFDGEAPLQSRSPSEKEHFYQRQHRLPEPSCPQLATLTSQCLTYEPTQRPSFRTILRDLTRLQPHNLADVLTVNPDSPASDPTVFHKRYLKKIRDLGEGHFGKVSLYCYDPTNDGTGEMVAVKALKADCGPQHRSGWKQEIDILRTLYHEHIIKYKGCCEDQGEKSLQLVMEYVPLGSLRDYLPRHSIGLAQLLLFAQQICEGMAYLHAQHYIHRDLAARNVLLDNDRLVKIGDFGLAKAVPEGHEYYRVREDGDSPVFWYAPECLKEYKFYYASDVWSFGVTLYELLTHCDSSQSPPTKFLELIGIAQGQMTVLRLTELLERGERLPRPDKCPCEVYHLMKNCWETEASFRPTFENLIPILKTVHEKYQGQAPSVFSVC

[19] = biological target: T4, Dual specificity protein kinase TTK (Homo sapiens) (UniProt P33981); conditions: at 1 µM;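 also: reported figures are mean TTK inhibition at 1 µM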
T4 sequence (whole entry): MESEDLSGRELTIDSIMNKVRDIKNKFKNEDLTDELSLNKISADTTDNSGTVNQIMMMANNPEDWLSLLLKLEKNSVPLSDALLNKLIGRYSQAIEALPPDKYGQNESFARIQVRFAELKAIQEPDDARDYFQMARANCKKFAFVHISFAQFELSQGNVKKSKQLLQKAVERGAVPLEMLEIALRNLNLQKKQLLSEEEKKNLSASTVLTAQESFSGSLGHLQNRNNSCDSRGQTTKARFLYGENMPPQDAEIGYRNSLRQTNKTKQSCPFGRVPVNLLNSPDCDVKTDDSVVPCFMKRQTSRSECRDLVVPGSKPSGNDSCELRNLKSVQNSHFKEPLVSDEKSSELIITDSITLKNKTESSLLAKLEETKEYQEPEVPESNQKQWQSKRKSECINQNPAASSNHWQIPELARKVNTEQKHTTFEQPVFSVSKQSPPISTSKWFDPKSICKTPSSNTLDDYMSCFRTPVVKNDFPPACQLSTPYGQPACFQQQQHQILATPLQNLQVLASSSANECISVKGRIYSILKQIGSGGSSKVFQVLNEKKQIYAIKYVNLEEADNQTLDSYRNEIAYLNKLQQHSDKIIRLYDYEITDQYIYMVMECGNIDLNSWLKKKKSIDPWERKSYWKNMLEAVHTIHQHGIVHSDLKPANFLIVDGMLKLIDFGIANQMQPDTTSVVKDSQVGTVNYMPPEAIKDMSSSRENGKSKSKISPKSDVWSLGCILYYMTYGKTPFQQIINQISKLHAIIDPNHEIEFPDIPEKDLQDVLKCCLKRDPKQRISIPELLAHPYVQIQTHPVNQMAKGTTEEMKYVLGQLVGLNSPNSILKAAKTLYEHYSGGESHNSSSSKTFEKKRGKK

[20] = biological target: T5, Aurora kinase A (Homo sapiens) (UniProt O14965); conditions: at 0.1 µM;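 also: each reported value is a mean percent inhibition of Aurora-A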
T5 sequence (whole entry): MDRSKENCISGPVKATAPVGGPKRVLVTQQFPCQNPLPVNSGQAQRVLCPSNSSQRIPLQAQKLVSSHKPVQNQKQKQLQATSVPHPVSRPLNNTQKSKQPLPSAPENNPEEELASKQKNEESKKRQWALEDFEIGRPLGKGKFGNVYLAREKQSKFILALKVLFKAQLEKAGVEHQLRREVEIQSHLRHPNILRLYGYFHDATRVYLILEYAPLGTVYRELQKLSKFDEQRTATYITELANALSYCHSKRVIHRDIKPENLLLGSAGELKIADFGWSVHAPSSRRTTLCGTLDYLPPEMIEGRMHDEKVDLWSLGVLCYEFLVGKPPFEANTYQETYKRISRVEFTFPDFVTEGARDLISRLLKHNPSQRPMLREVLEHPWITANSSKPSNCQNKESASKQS

SMILES | inhibition [1] [%] | inhibition [2] [%] | inhibition [3] [%] | inhibition [4] [%] | inhibition [5] [%] | inhibition [6] [%] | inhibition [7] [%] | inhibition [8] [%] | inhibition [9] [%] | inhibition [10] [%] | inhibition [11] [%] | inhibition [12] [%] | inhibition [13] [%] | inhibition [14] [%] | inhibition [15] [%] | inhibition [16] [%] | inhibition [17] [%] | inhibition [18] [%] | inhibition [19] [%] | inhibition [20] [%]
O=C1Nc2ccc(-c3cccnc3)cc2C1=Cc1cc(Br)c(O)c(Br)c1 | -2.96 | 3.68 | 8.99 | 1.2 | 2.63 | 52.5 | 80.6 | 1.09 | 3.05 | 4.7 | 12.8 | 2.93 | 12.2 | 4.91 | 24.1 | 2.22 | 6.14 | 0.81 | 7.48 | 15.5
CCn1c(-c2nonc2N)nc2c(C#CC(C)(C)O)nc(OCCNC)cc21 | 0.91 | 5.49 | 3.22 | 2.67 | 6.8 | 0.64 | 3.22 | 0.83 | 1.43 | 3.54 | 6.23 | 3.15 | 3.59 | 1.5 | 2.5 | 3.81 | 2.46 | -0.47 | 9.85 | 1.75
Cc1ccc(NC(=O)CC2CC2)cc1-c1ccc(C(=O)NCC2CC2)cc1 | 0.5 | 5.07 | 8.67 | 2.75 | 6.74 | 2.27 | 10.1 | 0.82 | 3.94 | 3.3 | 1.04 | 1.14 | 3.38 | 2.32 | 4.16 | 3.64 | 5.85 | -4.51 | 7.66 | 4.04
NC(=O)c1cccc(Nc2nccc(Nc3cccc(F)c3)n2)c1 | -2.49 | 6.51 | 34.3 | 1.74 | 10.1 | 6.18 | 44.3 | 2.29 | 22.2 | 1.89 | 2.65 | 1.46 | 14.8 | -1.62 | 5.94 | 6.53 | 29 | 3.52 | 6.29 | 14.9
COC(=O)Nc1nc2cc(Oc3ccc(NC(=O)Nc4cccc(Br)c4)cc3)ccc2[nH]1 | 0.53 | 4.37 | 3.43 | 31.3 | 54 | 3.04 | 8.8 | 0.29 | 0.1 | 28.4 | 55.6 | 19.7 | 32.5 | 20.9 | 38.8 | 2.73 | 4.17 | 0.49 | 8.12 | 0.95
COc1cccc(-n2ncc3c(N/N=C/c4ccc(C)cc4)ncnc32)c1 | 0.76 | 6.46 | 5.78 | 4.38 | 5.1 | 4.86 | 9.73 | 0.47 | 5.39 | 9.62 | 5.28 | 3.97 | 5.08 | 3.96 | 2.64 | 7.7 | 7.5 | -1.37 | 19.1 | 3.98
Oc1cccc(-c2nc(-c3ccccc3)[nH]c2-c2ccncc2)c1 | 1.53 | 5.02 | 9.92 | 3.23 | 15.7 | 3.62 | 12.3 | 1.47 | 2.85 | 3.43 | 5.31 | 3.82 | 5.72 | 4.99 | 7.3 | 3.28 | 13.8 | -1.97 | 12.4 | 2.96
O=C(Nc1ccc(Oc2ccc3[nH]c(NC(=O)c4ccco4)nc3c2)cc1)Nc1cc(C(F)(F)F)ccc1F | -2.67 | -1.71 | 0.35 | 49.4 | 82.4 | 9.16 | 58.6 | 0.17 | 0.5 | 30.2 | 85.5 | 27.8 | 73.9 | 30.8 | 89.6 | -1.98 | -1.15 | 1.41 | 13.6 | -1.76
COC(=O)c1cncc(/C=C/c2c(C)cc(O)cc2C)c1 | -1.42 | 6.12 | 20.5 | 1 | 1.3 | 4.05 | 20 | 1.2 | 5.39 | 2.21 | 0.47 | 2.4 | 4.35 | 2 | 6.12 | 4.44 | 22.5 | -4.1 | 1.18 | 2.33
NS(=O)(=O)c1ccc(-c2cc3ccncc3cc2OCc2ccccc2)cc1 | 0.64 | 2.94 | 4.44 | 1.38 | 3.06 | 3.48 | 16 | 0.6 | 2.21 | 4.15 | 0.22 | 2.7 | 2.46 | 2.49 | 5.04 | 1.58 | 1.28 | -3.96 | 9.25 | 2.34
Cc1ccc2c(-c3ccnc(Nc4ccc5c(c4)OCCO5)n3)c(-c3ccc(C(F)(F)F)cc3)nn2n1 | -4.13 | -0.12 | 3.34 | -0.68 | 6.26 | -0.74 | 2.22 | -0.07 | 0.6 | -1.98 | -4.22 | -1.22 | 0.09 | 3.63 | -0.97 | -1.11 | 2.6 | -0.28 | 4.26 | 3.93
